The record followed here is PubChem BioAssay (Tox21).

Structures are written as SMILES. Records with an inconclusive call do not appear. Activity calls are given as the source filed them. Calls follow the shape of the full dose curve.
% is scaled to controls: 0 for no effect and ±100 for the full control effect.

Chain of Acetylcholinesterase (Homo sapiens) (P22303 whole entry, looked up): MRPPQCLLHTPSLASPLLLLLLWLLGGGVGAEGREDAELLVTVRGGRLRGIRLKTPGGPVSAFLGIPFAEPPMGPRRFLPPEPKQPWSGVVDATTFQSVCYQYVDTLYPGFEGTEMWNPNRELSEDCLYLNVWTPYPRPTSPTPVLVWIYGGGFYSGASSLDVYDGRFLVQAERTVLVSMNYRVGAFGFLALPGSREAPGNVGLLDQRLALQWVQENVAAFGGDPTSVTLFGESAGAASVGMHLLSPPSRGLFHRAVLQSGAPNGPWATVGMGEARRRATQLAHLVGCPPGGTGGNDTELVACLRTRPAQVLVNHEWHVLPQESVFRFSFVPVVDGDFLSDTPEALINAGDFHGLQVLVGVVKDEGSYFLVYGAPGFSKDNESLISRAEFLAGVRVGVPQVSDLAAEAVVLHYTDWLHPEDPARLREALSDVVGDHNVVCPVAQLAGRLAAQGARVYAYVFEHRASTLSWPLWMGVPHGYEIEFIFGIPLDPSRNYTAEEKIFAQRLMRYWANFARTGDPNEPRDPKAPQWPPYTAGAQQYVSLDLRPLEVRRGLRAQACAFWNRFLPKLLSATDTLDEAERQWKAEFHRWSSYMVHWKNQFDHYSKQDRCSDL

The first test deals with Acetylcholinesterase (Homo sapiens) (UniProt P22303). As to the kind of experiment: Acetylcholinesterase (AChE) small molecule antagonists: fluorescence cell-based qHTS assay (AID 1347398). Also: nearly all actives have a fitted effect of over 50% in size. Also: potency is read from the fitted curve at half-maximal effect. The conditions noted are these: SH-SY5Y cells; Potency: AChE activity; outcome: AChE activity; series mostly up to 115 µM; activity change, negative = inhibition: at the top concentration. In short, it runs like this:
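Cellular AChE activity read as thiocholine from acetylthiocholine hydrolysis, detected by Thiolite Green fluorescence at 490/520 nm after 40 min at room temperature. Compounds were pre-incubated 30 min at 37 C on adherent SH-SY5Y cells.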
With `NC(=O)c1ccc([N+](=O)[O-])cc1`, the “activity change, negative = inhibition” value is 3.94% (inactive).
On to `CC(=O)Nc1ccc(OCC(O)CNC(C)C)cc1` (stereo not given), for which the “activity change, negative = inhibition” value was 6.91% [at 53.7 µM] (inactive).
For `CN(C)CCCN(C)C`, the activity change, negative = inhibition was 0.828% [at 10.5 µM] (inactive).
In the case of `CCCc1ccccc1O`, the “activity change, negative = inhibition” value is 1.46% (inactive).
With `COc1cc(C(=O)N2CCCCCCC2)cc(OC)c1OC`, the “activity change, negative = inhibition” value is 2.31% [at 53.7 µM] (inactive).
Still for that read-out and setting: for `C[C@H]1C[C@H]2[C@@H]3CCC4=CC(=O)C=C[C@]4(C)[C@@]3(F)[C@@H](O)C[C@]2(C)[C@@]1(O)C(=O)COP(=O)(O)O` the value was 1.74% (inactive).
`Cc1ccccc1OCC(O)CO` (stereo not given): the “activity change, negative = inhibition” value is -3.54% [at 53.7 µM] (inactive).
For the molecule `CCCCCCCCCCCCCCO`, the Potency result is “inactive”.
Consider `CC(C)(O)C#CC(C)(C)O`, for which the “activity change, negative = inhibition” value was 2.89% (inactive).
`Oc1ccccc1O`: the Potency result is “inactive”.
Consider `Cc1ccccc1Cl`, for which the Potency result is “inactive”.
For the molecule `CCN1C(=O)c2ccccc2C1Nc1ccc(OCCN2CCCCC2)cc1` (stereo not given), the “activity change, negative = inhibition” value is -9.46% [at 53.7 µM] (inactive).
Same read-out and setting: to `CCc1ccc(Br)cc1` belongs 5.39% (inactive); to `CC1=CC(=O)CCC1`, 3.81% (inactive).
Still for that read-out and setting: to `CC(O)CN` (stereo not given) belongs -1.9% (inactive).
With `CCc1c(C(=O)O)c(=O)cnn1-c1ccc(Cl)cc1`, the “activity change, negative = inhibition” value was -1.37% (inactive).
Consider `CC(=O)O[C@@H]1CC2C3CCc4cc(OC(=O)c5ccccc5)ccc4C3CCC2(C)[C@H]1OC(C)=O` (stereo not given in full), for which the “activity change, negative = inhibition” value was 4.32% [at 53.7 µM] (inactive).
Consider `Cc1ccc2c(n1)Oc1ccc(C(C)C(=O)OCC(=O)N(C)C)cc1C2` (stereo not given), for which the Potency was 4.9 µM (active).
On to `O=C1c2ccccc2C(=O)C1c1ccc2ccccc2n1`, for which the “activity change, negative = inhibition” value is -1.24% [at 53.7 µM] (inactive).
For the molecule `O=C(O)Cc1c(Cl)ccc(Cl)c1Cl`, the “activity change, negative = inhibition” value is 0.615% (inactive).
On the same count and under the same terms, for `O=C(O)C(=O)Nc1cccc(-c2nn[nH]n2)c1` the value was 2.37% [at 53.7 µM] (inactive); for `C=C(C)C(=O)OCCCCCCCCCCCCCCCCCC`, 2.72% [at 23.8 µM] (inactive).
For the molecule `CCC(C)OC(=O)c1ccc(O)cc1` (stereo not given), the Potency result is “inactive”.
On to `CCCCCC(=O)OCCc1ccccc1`, for which the “activity change, negative = inhibition” value was -0.176% (inactive).
For `C=C(C)C(=O)OCCOC(=O)CC(C)=O`, the “activity change, negative = inhibition” value is 0.264% (inactive).
With `CCOC(=O)Cn1cccc1-c1nc(-c2ccc(OC)cc2)c(-c2ccc(OC)cc2)s1`, the “activity change, negative = inhibition” value was 6.33% [at 53.7 µM] (inactive).
In the case of `CC1COc2ccccc2N1C(=O)C(Cl)Cl` (stereo not given), the Potency result is “inactive”.
As for `Cc1ccc(C(C)C)cc2c(C)ccc1-2`, the “activity change, negative = inhibition” value was 0.715% [at 53.7 µM] (inactive).
Take `Cc1c[nH]c2ccccc12`: the “activity change, negative = inhibition” value is 7.21% [at 53.7 µM] (inactive).
Still for that read-out and setting: to `N=C(N)N` belongs 14.1% [at 53.7 µM] (inactive); to `CC(=O)NCCO`, 0.933% (inactive).
Take `CCS(=O)(=O)c1ccc(OC)c(C(=O)OC)c1`: the “activity change, negative = inhibition” value is 8.24% [at 53.7 µM] (inactive).
`CCCCN(CCCC)C(=O)N(CCCC)CCCC`: the “activity change, negative = inhibition” value was -2.29% (inactive).
Regarding `CC(C)OC(=O)c1cc(C(=O)OC(C)C)cc([N+](=O)[O-])c1`, the “activity change, negative = inhibition” value was -10% (inactive).
Consider `ON=C1CCCCC1`, for which the Potency entry was “inactive”.
For the molecule `O=C(O)[C@H](O)[C@@H](O)[C@H](O[C@@H]1O[C@H](CO)[C@H](O)[C@H](O)[C@H]1O)[C@H](O)CO`, the “activity change, negative = inhibition” value is 10.2% [at 53.7 µM] (inactive).
Still for that read-out and setting: for `CCCCCCCCCCCCCC(=O)OCC` the value was 0.694% (inactive); for `CC(CCO)CCCC(C)(C)O` (stereo not given), 3.91% (inactive).
Regarding `O=c1oc(=O)c2cc3c(=O)oc(=O)c3cc12`, the Potency entry is “inactive”.
Turning to `CC(=O)c1ccc2c(c1)N(CCCN(C)C)c1ccccc1S2`, the “activity change, negative = inhibition” value is -24.9% [at 53.7 µM] (inactive).

For another test the target is unchanged. As to the kind of experiment: Acetylcholinesterase (AChE) small molecule antagonists: enzyme-based qHTS assay with human liver microsomes (AID 1347399). Also: nearly all actives have a fitted effect of over 60% in size. The note with it: Potency: qHTS inhibition; outcome: qHTS inhibition; series mostly up to 115 µM; activity change, negative = inhibition: at the top concentration. An outline of the steps: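 Recombinant human AChE (50 mU/mL in the enzyme mix) and human liver microsomes (0.25 mg/mL final) were preincubated with compound and NADPH (0.25 mg/mL final) for 30 min at 37 C. Acetylthiocholine/DTNB was then added; thiocholine was read colorimetrically after 10 min at room temperature.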
Turning to `NC(=O)c1ccc([N+](=O)[O-])cc1`, the “activity change, negative = inhibition” value is -1.32% (inactive).
For the molecule `CC(=O)Nc1ccc(OCC(O)CNC(C)C)cc1` (stereo not given), the “activity change, negative = inhibition” value was -7.57% [at 53 µM] (inactive).
On the same count and under the same terms, for `CN(C)CCCN(C)C` the value was 0.146% [at 10.5 µM] (inactive).
With `CCCc1ccccc1O`, the “activity change, negative = inhibition” value is -2.53% (inactive).
For `COc1cc(C(=O)N2CCCCCCC2)cc(OC)c1OC`, the “activity change, negative = inhibition” value is -0.147% [at 53 µM] (inactive).
Take `C[C@H]1C[C@H]2[C@@H]3CCC4=CC(=O)C=C[C@]4(C)[C@@]3(F)[C@@H](O)C[C@]2(C)[C@@]1(O)C(=O)COP(=O)(O)O`: the “activity change, negative = inhibition” value was -1.18% (inactive).
For `Cc1ccccc1OCC(O)CO` (stereo not given), the “activity change, negative = inhibition” value is -6.31% [at 53 µM] (inactive).
For the molecule `CCCCCCCCCCCCCCO`, the Potency result is “inactive”.
With `CC(C)(O)C#CC(C)(C)O`, the “activity change, negative = inhibition” value is -2.37% (inactive).
With `Oc1ccccc1O`, the Potency result was “inactive”.
Still for that read-out and setting: for `Cc1ccccc1Cl` the value was “inactive”.
As to `CCN1C(=O)c2ccccc2C1Nc1ccc(OCCN2CCCCC2)cc1` (stereo not given), the “activity change, negative = inhibition” value was 0.17% [at 53 µM] (inactive).
For `CCc1ccc(Br)cc1`, the “activity change, negative = inhibition” value was 0.171% (inactive).
Turning to `CC1=CC(=O)CCC1`, the “activity change, negative = inhibition” value was -0.149% (inactive).
With `CC(O)CN` (stereo not given), the “activity change, negative = inhibition” value is -0.149% (inactive).
As for `CCc1c(C(=O)O)c(=O)cnn1-c1ccc(Cl)cc1`, the “activity change, negative = inhibition” value was 0.238% (inactive).
For `CC(=O)O[C@@H]1CC2C3CCc4cc(OC(=O)c5ccccc5)ccc4C3CCC2(C)[C@H]1OC(C)=O` (stereo not given in full), the “activity change, negative = inhibition” value was 0.184% [at 53 µM] (inactive).
`Cc1ccc2c(n1)Oc1ccc(C(C)C(=O)OCC(=O)N(C)C)cc1C2` (stereo not given): the Potency result is “inactive”.
Regarding `O=C1c2ccccc2C(=O)C1c1ccc2ccccc2n1`, the “activity change, negative = inhibition” value is 4.15% [at 53 µM] (inactive).
Regarding `O=C(O)Cc1c(Cl)ccc(Cl)c1Cl`, the “activity change, negative = inhibition” value was 0.226% (inactive).
With `O=C(O)C(=O)Nc1cccc(-c2nn[nH]n2)c1`, the “activity change, negative = inhibition” value was 0.745% [at 53 µM] (inactive).
`C=C(C)C(=O)OCCCCCCCCCCCCCCCCCC`: the activity change, negative = inhibition was 0.563% [at 23.6 µM] (inactive).
`CCC(C)OC(=O)c1ccc(O)cc1` (stereo not given): the Potency entry is “inactive”.
As to `CCCCCC(=O)OCCc1ccccc1`, the “activity change, negative = inhibition” value is 0% (inactive).
Consider `C=C(C)C(=O)OCCOC(=O)CC(C)=O`, for which the “activity change, negative = inhibition” value was -0.321% (inactive).
For the molecule `CCOC(=O)Cn1cccc1-c1nc(-c2ccc(OC)cc2)c(-c2ccc(OC)cc2)s1`, the “activity change, negative = inhibition” value was 0.0836% [at 53 µM] (inactive).
Consider `CC1COc2ccccc2N1C(=O)C(Cl)Cl` (stereo not given), for which the Potency result was “inactive”.
Consider `Cc1ccc(C(C)C)cc2c(C)ccc1-2`, for which the “activity change, negative = inhibition” value is 1.53% [at 53 µM] (inactive).
Regarding `Cc1c[nH]c2ccccc12`, the “activity change, negative = inhibition” value was -0.338% [at 53 µM] (inactive).
As for `N=C(N)N`, the “activity change, negative = inhibition” value was -1.24% [at 53 µM] (inactive).
Regarding `CC(=O)NCCO`, the “activity change, negative = inhibition” value is 0.458% (inactive).
The same measure, in the same setting: to `CCS(=O)(=O)c1ccc(OC)c(C(=O)OC)c1` belongs 0.295% [at 53 µM] (inactive).
On to `CCCCN(CCCC)C(=O)N(CCCC)CCCC`, for which the “activity change, negative = inhibition” value is -0.161% (inactive).
With `CC(C)OC(=O)c1cc(C(=O)OC(C)C)cc([N+](=O)[O-])c1`, the “activity change, negative = inhibition” value was -1.67% (inactive).
As for `ON=C1CCCCC1`, the Potency result was “inactive”.
In the case of `O=C(O)[C@H](O)[C@@H](O)[C@H](O[C@@H]1O[C@H](CO)[C@H](O)[C@H](O)[C@H]1O)[C@H](O)CO`, the “activity change, negative = inhibition” value is -4.62% [at 53 µM] (inactive).
As for `CCCCCCCCCCCCCC(=O)OCC`, the “activity change, negative = inhibition” value is 0.0904% (inactive).
Take `CC(CCO)CCCC(C)(C)O` (stereo not given): the “activity change, negative = inhibition” value was -0.768% (inactive).
As for `O=c1oc(=O)c2cc3c(=O)oc(=O)c3cc12`, the Potency entry was “inactive”.
Turning to `CC(=O)c1ccc2c(c1)N(CCCN(C)C)c1ccccc1S2`, the “activity change, negative = inhibition” value is -0.885% [at 53 µM] (inactive).
